# Experimental data: ChEMBL document CHEMBL2218924, “A broad activity screen in support of a chemogenomic map for kinase signalling research and drug discovery” (Biochem J, 2013); call rule not given here
# Columns and labels:
# [1] = target: T1, Ephrin type-B receptor 1 (Homo sapiens) (UniProt P54762); details: at 10 µM
# T1 sequence (whole entry): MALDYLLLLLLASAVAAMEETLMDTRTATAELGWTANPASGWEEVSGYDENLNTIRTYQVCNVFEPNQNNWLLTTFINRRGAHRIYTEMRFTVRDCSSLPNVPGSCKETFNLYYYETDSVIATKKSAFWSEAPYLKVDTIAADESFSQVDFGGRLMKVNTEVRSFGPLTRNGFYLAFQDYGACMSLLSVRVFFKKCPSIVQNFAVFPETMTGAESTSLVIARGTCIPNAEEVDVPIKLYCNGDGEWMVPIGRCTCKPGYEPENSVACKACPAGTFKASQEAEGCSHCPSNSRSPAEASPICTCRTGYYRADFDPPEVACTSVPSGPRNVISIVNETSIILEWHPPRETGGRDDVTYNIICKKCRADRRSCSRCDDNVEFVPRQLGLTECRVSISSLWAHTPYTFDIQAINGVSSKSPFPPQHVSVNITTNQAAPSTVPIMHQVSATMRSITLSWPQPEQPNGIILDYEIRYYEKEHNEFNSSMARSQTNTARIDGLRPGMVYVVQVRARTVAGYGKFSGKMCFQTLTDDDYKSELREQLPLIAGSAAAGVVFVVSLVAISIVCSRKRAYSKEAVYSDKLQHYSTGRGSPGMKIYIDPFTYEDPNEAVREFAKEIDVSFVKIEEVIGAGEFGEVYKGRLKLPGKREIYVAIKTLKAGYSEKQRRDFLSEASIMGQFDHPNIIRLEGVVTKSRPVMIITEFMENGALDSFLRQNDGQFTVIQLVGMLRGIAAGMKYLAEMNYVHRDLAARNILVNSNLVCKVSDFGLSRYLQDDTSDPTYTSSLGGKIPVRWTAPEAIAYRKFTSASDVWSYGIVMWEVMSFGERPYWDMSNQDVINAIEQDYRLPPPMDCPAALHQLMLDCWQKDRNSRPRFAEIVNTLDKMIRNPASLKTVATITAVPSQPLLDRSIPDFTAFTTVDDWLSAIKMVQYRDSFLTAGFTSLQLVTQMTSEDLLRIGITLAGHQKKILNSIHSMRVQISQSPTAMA
# [2] = target: T2, Ephrin type-B receptor 2 (Homo sapiens) (UniProt P29323); details: at 1 µM
# T2 sequence (whole entry): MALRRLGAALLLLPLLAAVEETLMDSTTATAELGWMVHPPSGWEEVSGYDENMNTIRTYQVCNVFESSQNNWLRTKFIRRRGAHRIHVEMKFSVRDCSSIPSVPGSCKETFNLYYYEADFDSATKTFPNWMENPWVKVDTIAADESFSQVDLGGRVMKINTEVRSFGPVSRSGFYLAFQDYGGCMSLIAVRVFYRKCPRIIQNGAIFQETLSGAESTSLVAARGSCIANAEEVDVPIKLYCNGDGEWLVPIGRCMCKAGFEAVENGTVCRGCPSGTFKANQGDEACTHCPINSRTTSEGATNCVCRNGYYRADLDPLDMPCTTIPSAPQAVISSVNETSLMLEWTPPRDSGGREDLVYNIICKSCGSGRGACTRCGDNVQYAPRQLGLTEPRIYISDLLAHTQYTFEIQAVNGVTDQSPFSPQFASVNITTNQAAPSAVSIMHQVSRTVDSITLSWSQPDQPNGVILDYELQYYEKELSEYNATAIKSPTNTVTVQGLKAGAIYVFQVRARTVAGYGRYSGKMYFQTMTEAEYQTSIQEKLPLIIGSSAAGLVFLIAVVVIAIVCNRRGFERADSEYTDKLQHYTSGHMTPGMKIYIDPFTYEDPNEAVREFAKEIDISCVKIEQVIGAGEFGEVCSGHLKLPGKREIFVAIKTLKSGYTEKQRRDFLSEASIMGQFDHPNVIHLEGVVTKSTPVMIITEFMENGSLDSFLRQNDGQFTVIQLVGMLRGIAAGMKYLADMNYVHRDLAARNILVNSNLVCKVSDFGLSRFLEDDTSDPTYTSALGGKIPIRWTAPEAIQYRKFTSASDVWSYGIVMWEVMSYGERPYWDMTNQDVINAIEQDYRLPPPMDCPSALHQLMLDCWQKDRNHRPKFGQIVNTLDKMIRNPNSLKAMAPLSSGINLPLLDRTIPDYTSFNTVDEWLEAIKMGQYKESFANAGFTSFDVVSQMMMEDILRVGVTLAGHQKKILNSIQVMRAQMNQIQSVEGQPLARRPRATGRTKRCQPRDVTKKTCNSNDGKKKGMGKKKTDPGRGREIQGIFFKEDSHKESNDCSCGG
# [3] = target: T2, Ephrin type-B receptor 2 (Homo sapiens); details: at 10 µM
# [4] = target: T3, Ephrin type-B receptor 3 (Homo sapiens) (UniProt P54753); details: at 1 µM
# T3 sequence (whole entry): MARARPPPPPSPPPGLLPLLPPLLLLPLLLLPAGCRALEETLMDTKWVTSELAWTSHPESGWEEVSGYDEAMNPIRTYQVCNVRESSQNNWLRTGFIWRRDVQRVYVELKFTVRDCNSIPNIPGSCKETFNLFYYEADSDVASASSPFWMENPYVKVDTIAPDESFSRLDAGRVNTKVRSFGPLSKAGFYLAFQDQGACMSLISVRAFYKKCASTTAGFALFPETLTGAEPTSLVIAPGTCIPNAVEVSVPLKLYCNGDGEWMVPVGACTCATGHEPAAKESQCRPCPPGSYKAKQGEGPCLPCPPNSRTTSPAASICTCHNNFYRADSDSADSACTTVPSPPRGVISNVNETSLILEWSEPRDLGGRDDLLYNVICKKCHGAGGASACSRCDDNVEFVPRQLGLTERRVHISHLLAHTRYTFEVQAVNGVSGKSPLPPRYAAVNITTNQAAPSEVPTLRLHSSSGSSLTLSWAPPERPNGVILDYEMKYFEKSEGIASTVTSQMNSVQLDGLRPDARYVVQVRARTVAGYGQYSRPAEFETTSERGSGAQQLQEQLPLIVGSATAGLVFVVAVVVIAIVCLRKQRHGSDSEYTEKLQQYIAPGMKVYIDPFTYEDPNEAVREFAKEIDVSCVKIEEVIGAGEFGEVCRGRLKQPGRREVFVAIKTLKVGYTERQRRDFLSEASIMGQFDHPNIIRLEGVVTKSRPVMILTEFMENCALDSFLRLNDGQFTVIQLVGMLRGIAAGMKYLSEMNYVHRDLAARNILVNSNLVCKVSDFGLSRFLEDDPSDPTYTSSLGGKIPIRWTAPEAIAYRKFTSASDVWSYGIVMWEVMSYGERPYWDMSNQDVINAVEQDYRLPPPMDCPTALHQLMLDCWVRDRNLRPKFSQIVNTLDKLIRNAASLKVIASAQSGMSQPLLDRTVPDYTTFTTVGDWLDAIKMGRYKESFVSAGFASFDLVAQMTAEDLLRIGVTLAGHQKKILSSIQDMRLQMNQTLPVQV
# [5] = target: T3, Ephrin type-B receptor 3 (Homo sapiens); details: at 10 µM
# [6] = target: T4, Ephrin type-B receptor 4 (Homo sapiens) (UniProt P54760); details: at 1 µM
# T4 sequence (whole entry): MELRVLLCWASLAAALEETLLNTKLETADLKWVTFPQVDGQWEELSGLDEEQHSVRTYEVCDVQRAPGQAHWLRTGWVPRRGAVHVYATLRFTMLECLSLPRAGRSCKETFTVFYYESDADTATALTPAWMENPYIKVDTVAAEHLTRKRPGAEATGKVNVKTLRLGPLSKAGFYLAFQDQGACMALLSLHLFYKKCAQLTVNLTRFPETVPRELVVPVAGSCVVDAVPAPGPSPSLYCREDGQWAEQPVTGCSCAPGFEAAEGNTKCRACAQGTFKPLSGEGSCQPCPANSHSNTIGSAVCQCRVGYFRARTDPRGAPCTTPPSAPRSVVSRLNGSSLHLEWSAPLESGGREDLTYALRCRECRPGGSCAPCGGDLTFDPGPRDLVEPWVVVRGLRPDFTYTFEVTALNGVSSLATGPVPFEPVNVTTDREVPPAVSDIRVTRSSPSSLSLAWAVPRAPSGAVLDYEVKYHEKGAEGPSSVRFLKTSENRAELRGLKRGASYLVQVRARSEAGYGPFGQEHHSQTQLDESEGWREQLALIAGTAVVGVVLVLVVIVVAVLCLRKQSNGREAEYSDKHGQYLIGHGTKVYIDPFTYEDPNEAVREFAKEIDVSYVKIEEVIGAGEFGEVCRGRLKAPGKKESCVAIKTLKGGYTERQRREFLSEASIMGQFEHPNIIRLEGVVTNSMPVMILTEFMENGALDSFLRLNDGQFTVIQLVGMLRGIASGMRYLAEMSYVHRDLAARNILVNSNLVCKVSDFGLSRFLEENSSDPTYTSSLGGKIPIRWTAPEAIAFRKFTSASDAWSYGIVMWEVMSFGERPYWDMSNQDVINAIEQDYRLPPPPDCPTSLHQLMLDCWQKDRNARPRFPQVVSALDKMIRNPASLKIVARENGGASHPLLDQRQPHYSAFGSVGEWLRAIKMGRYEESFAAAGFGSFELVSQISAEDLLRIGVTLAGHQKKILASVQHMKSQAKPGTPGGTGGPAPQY
# [7] = target: T4, Ephrin type-B receptor 4 (Homo sapiens); details: at 10 µM
# [8] = target: Receptor tyrosine-protein kinase erbB-4 (Homo sapiens) (UniProt Q15303); details: at 1 µM
# Receptor tyrosine-protein kinase erbB-4 (Homo sapiens), sequence (Q15303 whole entry): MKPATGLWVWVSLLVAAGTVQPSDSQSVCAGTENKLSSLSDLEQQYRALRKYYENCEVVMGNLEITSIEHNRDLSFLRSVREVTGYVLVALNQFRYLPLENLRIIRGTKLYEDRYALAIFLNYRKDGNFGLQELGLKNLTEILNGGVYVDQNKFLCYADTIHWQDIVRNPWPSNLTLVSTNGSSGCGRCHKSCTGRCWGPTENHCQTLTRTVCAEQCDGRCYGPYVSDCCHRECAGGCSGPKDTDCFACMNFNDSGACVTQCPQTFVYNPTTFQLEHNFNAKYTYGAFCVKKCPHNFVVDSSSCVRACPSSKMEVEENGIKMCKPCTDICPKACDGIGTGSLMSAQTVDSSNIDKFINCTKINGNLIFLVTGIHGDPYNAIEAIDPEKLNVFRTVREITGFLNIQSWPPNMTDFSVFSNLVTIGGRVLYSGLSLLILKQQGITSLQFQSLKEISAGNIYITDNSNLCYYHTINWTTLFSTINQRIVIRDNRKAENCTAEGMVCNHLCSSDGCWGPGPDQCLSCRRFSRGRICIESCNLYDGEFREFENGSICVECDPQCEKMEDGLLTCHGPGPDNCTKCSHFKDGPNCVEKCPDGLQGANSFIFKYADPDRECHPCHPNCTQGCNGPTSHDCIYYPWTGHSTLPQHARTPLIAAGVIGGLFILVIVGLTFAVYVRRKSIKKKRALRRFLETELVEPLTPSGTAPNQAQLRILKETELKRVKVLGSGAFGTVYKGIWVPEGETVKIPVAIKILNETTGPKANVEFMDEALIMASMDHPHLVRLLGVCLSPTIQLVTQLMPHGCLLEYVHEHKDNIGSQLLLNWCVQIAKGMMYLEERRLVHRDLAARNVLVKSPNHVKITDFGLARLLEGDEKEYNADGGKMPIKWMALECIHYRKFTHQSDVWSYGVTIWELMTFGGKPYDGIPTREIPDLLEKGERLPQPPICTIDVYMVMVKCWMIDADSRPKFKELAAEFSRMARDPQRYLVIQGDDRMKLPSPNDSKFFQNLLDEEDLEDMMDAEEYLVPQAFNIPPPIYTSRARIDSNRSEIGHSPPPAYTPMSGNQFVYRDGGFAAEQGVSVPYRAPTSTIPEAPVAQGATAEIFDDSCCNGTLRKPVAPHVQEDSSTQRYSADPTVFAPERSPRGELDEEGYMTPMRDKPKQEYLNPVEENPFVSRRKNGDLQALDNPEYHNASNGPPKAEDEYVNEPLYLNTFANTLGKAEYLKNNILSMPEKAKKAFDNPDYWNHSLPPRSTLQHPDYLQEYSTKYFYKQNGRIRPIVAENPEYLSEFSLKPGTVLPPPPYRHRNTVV
# [9] = target: Receptor tyrosine-protein kinase erbB-4 (Homo sapiens) (UniProt Q15303); details: at 10 µM
# [10] = target: Focal adhesion kinase 1 (Homo sapiens) (UniProt Q05397); details: at 1 µM
# Focal adhesion kinase 1 (Homo sapiens), sequence (Q05397 2-1052 limits assumed): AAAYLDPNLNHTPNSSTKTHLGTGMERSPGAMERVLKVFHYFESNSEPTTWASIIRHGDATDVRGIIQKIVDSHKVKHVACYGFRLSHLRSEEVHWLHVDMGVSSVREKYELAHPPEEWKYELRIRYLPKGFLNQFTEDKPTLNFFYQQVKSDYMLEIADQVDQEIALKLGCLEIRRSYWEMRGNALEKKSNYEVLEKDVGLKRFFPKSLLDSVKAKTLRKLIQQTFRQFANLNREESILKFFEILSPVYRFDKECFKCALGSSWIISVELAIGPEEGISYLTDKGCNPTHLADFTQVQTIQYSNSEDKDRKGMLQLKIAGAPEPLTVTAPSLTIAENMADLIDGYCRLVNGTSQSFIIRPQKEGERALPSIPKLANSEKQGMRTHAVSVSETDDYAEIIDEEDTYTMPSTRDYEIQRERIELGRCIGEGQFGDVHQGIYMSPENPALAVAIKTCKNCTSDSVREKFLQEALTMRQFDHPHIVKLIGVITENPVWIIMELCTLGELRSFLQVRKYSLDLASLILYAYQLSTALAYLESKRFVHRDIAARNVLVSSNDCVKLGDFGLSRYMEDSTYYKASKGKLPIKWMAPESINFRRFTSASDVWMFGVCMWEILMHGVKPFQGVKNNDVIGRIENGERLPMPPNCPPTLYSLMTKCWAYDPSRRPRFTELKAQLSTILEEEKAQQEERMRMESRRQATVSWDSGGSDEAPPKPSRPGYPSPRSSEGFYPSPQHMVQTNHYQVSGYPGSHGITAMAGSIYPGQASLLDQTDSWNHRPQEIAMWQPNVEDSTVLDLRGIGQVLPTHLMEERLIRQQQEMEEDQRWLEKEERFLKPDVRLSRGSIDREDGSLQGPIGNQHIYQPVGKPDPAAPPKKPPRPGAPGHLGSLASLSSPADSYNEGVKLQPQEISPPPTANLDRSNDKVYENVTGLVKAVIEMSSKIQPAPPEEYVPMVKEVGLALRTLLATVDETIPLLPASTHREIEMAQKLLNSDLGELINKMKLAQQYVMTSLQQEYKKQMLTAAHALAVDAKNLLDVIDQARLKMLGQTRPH
smiles,measurement,setting,value
NC(=O)Nc1sc(-c2ccc(F)cc2)cc1C(N)=O,residual activity,[1],0%
same,residual activity,[2],93%
same,residual activity,[3],19%
same,residual activity,[4],117% (inactive)
same,residual activity,[5],117%
same,residual activity,[6],49%
same,residual activity,[7],6%
same,residual activity,[8],91%
same,residual activity,[9],59%
same,residual activity,[10],68%
